# Many of the other results were omitted from the sample, so hits are more common in it than they were.
# Pf apPOL block = Pf-apPOL inhibitors, biochemical, fluorescence. Recombinant Pf-apPOL, molecular beacon fluorescence, 1.5 h. Plasmodium falciparum apicoplast DNA polymerase (apPOL). inhibition, % at 10 µM. 210,000 tested, 0.25% active
# mHTT-CaM PPI inh = mutant huntingtin-calmodulin interaction inhibitors – biochemical, AlphaScreen, primary screen. P42858. 190,000 tested, 3.6% active. inhibition, % at 15 µM. AlphaScreen His-mHTT/GST-CaM binding, luminescence;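 note: 0% = both proteins with DMSO and 100% = one protein alone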
# The depositor's hits bear a star; i = inactive; nt = not tested or not shown. Cut-off read from the data, not from the text of the source: active = inhibition above about 50%; inactive = the rest.
SMILES,Pf apPOL block,mHTT-CaM PPI inh
CCCn1c(C2CCN(C(=O)c3ccc4c(c3)OCO4)C2)nc2cccnc21 (stereo not drawn),1,3
COc1ccc(Cl)cc1NC(=O)N1CCC2(CC1)Nc1cc(F)ccc1-n1cccc12,-2,55*
CN(C)CCNC(=O)CC12CC3CC(C1)CC(c1ccccc1)(C3)C2,-2,64*
O=C(CSc1cn(Cc2ccc(Cl)cc2)c2ccccc12)NCc1ccco1,-2,54*
O=C1CSC(c2cc3c(cc2[N+](=O)[O-])OCO3)N1c1ccccc1F (stereo not drawn),-2,16
O=C(NCCCN1CCCC1)c1cc2cn(C3CC3)cc2s1,108*,99*
N#CC(=Cc1[nH]c2ccccc2c1O)C(N)=NCCc1ccccc1,-6,19
Cc1ccc(-c2c3c(nc4sc(C(N)=O)c(N)c24)CCCC3)o1,-5,36
CN1CCCc2cc(C(CNC(=O)C(=O)Nc3ccc4c(c3)OCCO4)N(C)C)ccc21 (stereo not drawn),-10,37
O=C(Nc1ccc2ncnc(N3CCCCC3)c2c1)c1cccc(F)c1,-1,1
OCCCc1nc2ccccc2n1CCOc1ccccc1,-9,5
CN(C)c1ccc(/C=C2\C(=O)N(c3ccccc3)N=C2c2ccccc2)cc1,-4,56*
Cc1ccc(CN2C(=O)NC3(CCN(C(=O)Cc4ccc(Cl)cc4)CC3)C2=O)cc1,-15,1
CSCC[C@@H]1NC(=O)[C@@H]2CSCCS(=O)(=O)N2C1=O,-6,-4
COc1ccc(-c2nnc3n2CCN(C(=O)C2CCCNC2)C3)cc1 (stereo not drawn),4,7
Cc1nc([N+](=O)[O-])c2n1CC(c1ccccc1)=NN2c1ccc([N+](=O)[O-])cc1,-4,58*
COC(=O)c1cc(OC)c(OC)c(OC)c1NC(=O)c1cccs1,-7,nt
Cc1cc(C(=O)N2CCN(c3nc4c(S(C)(=O)=O)cccc4s3)CC2)on1,-8,-5
CN(Cc1ccccc1)S(=O)(=O)Cc1ccccc1,4,-7
O=[N+]([O-])c1cc(Br)cc2c1[nH]c1ccc(Br)cc12,nt,18
CC(C)CCNC(=O)C1(C)CCC(=O)N1CCCN1CCN(c2cccc(Cl)c2)CC1 (stereo not drawn),1,22
Cc1cccc(C2=N/C(=C/c3cc4c(cc3Cl)OCO4)C(=O)O2)c1,-2,5
O=[N+]([O-])c1ccc(O)c(C=Nc2ccc3nc(-c4ccccc4)[nH]c3c2)c1,-4,21
COc1ccc(C(=O)NC(=O)Nc2ncccc2C)cc1,-3,-5
O=C(Nc1ccc(O)c2c(=O)cc(-c3ccccc3Cl)oc12)c1ccc(Br)cc1,-4,21
SMILES,Pf apPOL block,mHTT-CaM PPI inh
CCCCN(C)Cc1cccc(OC)c1OC,-5,-2
CC(=O)Nc1cccc(N=Cc2cc(Cc3ccccc3Cl)cc([N+](=O)[O-])c2O)c1,-3,98*
O=C(O)CSc1nnc(-c2ccc(Cl)cc2)n1-c1ccccc1,-1,-9
CCCCOc1ccc(/C=C2/N=C(c3cccs3)OC2=O)cc1,2,-1
CC(=O)c1cccc(NC(=O)N2CCCC3(C2)Nc2ccccc2NC3=NC(C)(C)C)c1 (stereo not drawn),4,27
COc1ccc(C)cc1NC(=O)CCC1CCCN(c2cc(NC3CC3)ncn2)C1 (stereo not drawn),-8,10
CCN(Cc1ccccc1)S(=O)(=O)c1ccc(C(=O)Nc2nnc(C3CC3)o2)cc1,-63,72*
CCOc1ccc2noc3c2c1C(=O)c1ccccc1-3,-4,11
COc1ccc(C(=O)Nc2cccc(SC)c2)cc1,1,-9
Fc1ccccc1C1C2=C(Nc3ncnn31)c1cc(Cl)ccc1OC2c1ccncc1 (stereo not drawn),1,21
Cc1ccc(-c2[nH]c3ccccc3c2C)cc1[N+](=O)[O-],0,64*
O=C(/C=C/c1ccccc1)NC(Nc1ccccc1)C(Cl)(Cl)Cl (stereo not drawn),-8,96*
Cc1nc2c(C(=O)NCCc3ccc(Cl)cc3)c[nH]n2c(=O)c1Cc1ccccc1F,-3,74*
CCC(=O)NC(c1ccc(OC)c(OC)c1)c1cc([N+](=O)[O-])c2cccnc2c1O (stereo not drawn),20,100*
COCCc1nc(C2CCCN(Cc3ccc4[nH]ccc4c3)C2)n[nH]1 (stereo not drawn),-5,7
COc1cc(C)c(S(=O)(=O)N(C)C2CCCCC2)cc1C,0,-50

# High-throughput results as filed in PubChem BioAssay.
